High-throughput results deposited in PubChem by National Center for Advancing Translational Sciences (NCATS).
This is a sample that favours compounds with a hit; in the whole collection about 8.7% have one here.
BAZ2B block – inhibitors of human BAZ2B bromodomain; Potency, µM (highest dose often 114 µM), most hits filed as inhibitors; AID 504333; AlphaScreen BAZ2B-H3K14Ac peptide displacement; 360,000 compounds, 4.4% hits; note: nearly all actives have a fitted effect of over 60% in size
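AlphaScreen displacement of biotin-H3(5-23)K14Ac peptide (50 nM final) from BAZ2B (50 nM final) in PBS pH 7.4, 0.01% Tween-20; complex preformed 30 min RT, then compounds (top 110 uM) 30 min RT, beads 20 min dark.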
Sfp PPTase inh – inhibitors of Bacillus subtilis Sfp phosphopantetheinyl transferase; 310,000 compounds, 3.5% hits; Q9F4F7; Potency, µM, hits mostly inhibitors; Biochemical Sfp PPTase activity, qHTS;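 note: the enzyme is Sfp with the accession as filed and its product quenches rhodamine fluorescence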
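With Hepes-Na pH 7.6 buffer containing 10 mM MgCl2, Sfp (15 nM) modified BHQ-2-YbbR (12.5 uM) using rhodamine-CoA (5 uM). Two reads 30 minutes apart at 525/598 nm yielded each well's rate.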
G9a inh – inhibitors of human histone lysine methyltransferase G9a; Q96KQ7; G9a H3K9 monomethylation, AlphaScreen, 2 h; Potency, µM (top dose mostly 102 µM), usual class: inhibitors; 350,000 compounds, 8.8% hits; AID 504332; note: nearly all actives have a fitted effect of over 75% in size
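Signal arises when biotinylated H3K9 peptide, once monomethylated, bridges streptavidin donor and antibody-captured acceptor beads. Enzyme at 20 nM was preincubated 15 min with test compounds; peptide 500 nM and SAM 20 uM then reacted for 2 h.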
JMJD2A Tudor inh – inhibitors of human JMJD2A Tudor domain; O75164; AlphaScreen JMJD2A-Tudor / H3K4me3 peptide binding; Potency, µM (top dose mostly 114 µM), most hits filed as inhibitors; 390,000 compounds, 4.4% hits; note: nearly all actives have a fitted effect of over 50% in size
ALOX12 inh – inhibitors of human 12S-lipoxygenase ALOX12. P18054. purified 12hLO, xylenol orange hydroperoxide absorbance. Potency, µM (series often up to 108 µM), actives largely listed as inhibitors. 580,000 compounds, 1.1% hits
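Purified human 12hLO at 150 nM in 25 mM Hepes, 0.01% Triton X-100, pH 7.0, preincubated 15 min at room temperature with compound. Reaction started with 40 uM arachidonic acid, 30 min at room temperature. Hydroperoxide measured by Fe-xylenol orange, 573/405 nm absorbance ratio.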
HP1b chromo inh – blocks HP1-beta chromodomain binding to methylated histone tails; 390,000 compounds, 0.56% hits; AlphaScreen HP1-beta / biotin-H3K9me3 peptide binding; Potency, µM (titrated, usually from 114 µM), most hits filed as inhibitors; P83916; AID 540317; note: nearly all actives have a fitted effect of over 70% in size
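Compound inhibition of the preformed complex between 50 nM HP1-beta and 50 nM biotinylated H3K9me3 peptide was read by AlphaScreen. Buffer was PBS pH 7.4 with 0.01% Tween-20. Incubations ran 30 min at room temperature, with 10 ug/mL donor/acceptor beads.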
A number is an active result; – = inactive; ? = inconclusive; · = no result given; ! = not active in a repeat; [ ] = dose if it differs, or a comment. Calls come from the whole dose curve; as a rule, active = well fitted curve in the direction sought with a large enough effect; inconclusive = small, poorly fitted or top-dose-only effect, or another doubt; inactive = no such curve, though single readings can be large; an effect the other way counts as inactive or inconclusive.

SMILES	BAZ2B block	Sfp PPTase inh	G9a inh	JMJD2A Tudor inh	ALOX12 inh	HP1b chromo inh
C#CC[N+](C)(C)C/C=C(\Cl)C(=C)Cl	·	·	·	·	–	·
Cc1cc(C(=O)Nc2ccccc2Cc2ccccc2)cs1	·	·	·	·	–	·
COc1ccc(NC(=O)CC(C)NCCCN2CCCC2=O)cc1 (stereo not drawn)	?	?	56µM	18µM	–	?
CCOc1ccc(N=c2cc(-c3ccc(OC)cc3)oc3ccccc23)cc1	12.6µM	–	25.1µM	15.8µM	–	25.1µM
Cn1ncc(N2CCC(C(=O)NCc3ccc(OC(F)(F)F)cc3)C2)cc1=O (stereo not drawn)	·	·	·	·	–	·
C(=N\N1CCN(Cc2cccc3ccccc23)CC1)/c1ccco1	?	–	40µM	56µM	?	45µM
COC(=O)c1cccc2c1-c1ccccc1/C2=N\NC(N)=O	–	–	–[2.33 µM]	–	–	–
CC(C)CCO[C@H]1COCCN(Cc2ccccn2)C1	·	·	·	·	–	·
c1ccc(C(c2nnnn2C2CCCC2)N2CCCCCC2)nc1 (stereo not drawn)	50µM	79µM	28µM	50µM	–	–
CCc1ccc(CN2CCN(c3ccc(C(N)=O)cn3)CC2)nc1	·	·	·	·	–	·
COc1ccc(/C=C/C(=O)OCC(=O)Nc2ccc(Cl)c(S(=O)(=O)N(C)C)c2)cc1OC	–	–	–	?	0.794µM	–
CC(=O)Nc1ccc(S(=O)(=O)NC2=C(N3CCN(c4ccc(F)cc4)CC3)C(=O)c3ccccc3C2=O)cc1	22µM	–	2.8µM	22µM	–	25µM
CCO[C@H]1CN(Cc2ccccc2OCC(=O)N2CCC(C)CC2)C[C@@H]1O	·	·	·	·	–	·
COc1ccc2nc(-n3ncc4c3NC(=O)CC4c3cc(OC)c(OC)c(OC)c3)sc2c1 (stereo not drawn)	·	·	·	·	–	·
CCCCCCCC(=O)N/N=C/c1cccc2ccccc12	·	·	·	·	–	·
O=C1C=C(O)c2ccccc2C1=O	·	79µM!	·	·	?	·
COc1ccc(OC)c(-c2csc(NC(=O)CN3C(=O)C4CCCCC4C3=O)n2)c1 (stereo not drawn)	?	·	50µM	?	–	?
O=C(Nc1ccccc1N1CCCCC1)c1ccc([N+](=O)[O-])o1	11µM	·	11µM	?	?	45µM
Cc1ccc(CN2CCN(/N=C/c3cc(Br)cc(Br)c3O)CC2)c(C)c1	–	–	39.8µM	–	–	–
CC(C)(C)NC(=O)COC(c1ccccc1)c1ccccc1	·	·	·	·	–	·
CCOc1ccc(C(=O)CCN2CCCCCC2)cc1	–	?	5.01µM	–	–	–
Cc1ccc(C2=NS(=O)(=O)N(C)C(C(=O)N3CCN(c4ccccc4)CC3)=C2)cc1	·	·	·	·	–	·
Cc1cccc(N2CCN(C(=O)CCC(=O)N3CC(C)Oc4ccc(C)cc43)CC2C)c1 (stereo not drawn)	?	–	45µM	?	–	–
COc1cc2c(cc1OC)C(c1cc3ccccc3oc1=O)=NC(C)(C)C2	–	?	–	–	–	–
COc1cc(NC(=S)NC(=O)c2ccc(C)cc2C)ccc1NC(=O)c1cccs1	–	–	?	–	5.01µM	–
SMILES	BAZ2B block	Sfp PPTase inh	G9a inh	JMJD2A Tudor inh	ALOX12 inh	HP1b chromo inh
CCOC(=O)c1cnc(-n2cc(C)cn2)nc1NCc1ccc2c(c1)OCO2	?	79.4µM	–[12.7 µM]	?	–	–
CCN1CCN(c2nc(-c3cccnc3)nc3ccccc23)CC1	–	–	?	89.1µM	–	–
CCOc1cc2c3c(c1)C1(Nc4ccccc4S1)C(=O)N3C(C)(C)CC2C (stereo not drawn)	28.2µM	–	?	35.5µM	?	?
O=C(CSc1oc(-c2ccccc2)nc1S(=O)(=O)c1ccc(Cl)cc1)c1ccccc1	–	·	11.2µM	?	7.94µM	–
S=C(NCc1ccccc1)N/N=C/c1cccc(OCCOc2ccc(Br)cc2)c1	·	·	·	·	–	·
CN(C)c1ccc(/C=C/c2ccc3ccccc3n2)cc1	50µM	?	45µM	?	·	–
CCOC(=O)c1oc2ccc(CNC(C)(C)C)c(Cl)c2c1C	50µM	–	8.9µM	10µM	?	–
Cc1cc(=O)[nH]c2nnc(SCc3ccc(F)cc3)n12	–	·	–	–	–	–
O=C(CCN1C(=O)C2C3CC(C(Br)C3Br)C2C1=O)OCC(=O)c1ccccc1 (stereo not drawn)	–	–	–	79µM	–	–
COc1cccc(-n2c(-c3ccco3)nc3c(cnn3-c3ccc(C)c(C)c3)c2=O)c1	·	·	·	·	–	·
Clc1ccccc1CNCC1CCCO1 (stereo not drawn)	–	–	–	–	–	–
O=C1CCN(C(=O)CC2CCCC2)CCCC(c2nc(-c3ccccc3)no2)CCN1 (stereo not drawn)	·	·	·	·	–	·
Cc1cc(NC(=O)c2ccc([N+](=O)[O-])o2)ccc1NC(=O)c1ccco1	?	–	79.4µM	–	–	–
CCOc1ccc(S(=O)(=O)N2CCCC2c2ccc(Cl)cc2)cc1 (stereo not drawn)	·	·	·	·	–	·
CN1/C(=C\C(=S)NC(=O)c2ccccc2Cl)C(C)(C)c2ccccc21	11µM	?	35µM	25µM	25µM	25µM
S=C1NC=NC2N=CNC12 (stereo not drawn)	·	14µM	22µM	·	·	·
COc1ccc(N2CCN(C(=O)CCC(=O)NNc3nc4ccccc4c4nc(C)nn34)CC2)cc1	–	–	22µM	–	–	–
C/C(=C1/SC(=S)N(CCC(=O)O)C1=O)c1ccc(O)cc1	?	–	–[12.7 µM]	?	40µM	–
O=C(CSC1CCCCC1)c1ccccc1Br	·	·	·	·	35µM	·
Cc1ccc(OCCCN2CCOCC2)cc1	?	–	40µM	10µM	–	?
CC1(OC(=O)c2cccs2)C(=O)C=C2C=C(C3CC3)OC=C2C1=O (stereo not drawn)	·	?	·	–	?	–
COc1ccc(CCN(C)CCCN2CC(c3ccccc3)CC2=O)cc1OC (stereo not drawn)	?	–	50.1µM	25.1µM	?	–
CC1CCN(c2[nH]c(=S)c(C#N)c3c2CCCC3)CC1	–	32µM	32µM	–	–	–
